{"source": "ChEMBL document CHEMBL4513216", "about": "“Probing the Open Global Health Chemical Diversity Library for Multistage-Active Starting Points for Next-Generation Antimalarials” (ACS Infect Dis, 2020)", "note": "The campaign covered roughly 69,000 compounds. About 8,600 (12%) showed an effect of 50% or more. The full list was thinned out, with strong results kept by preference.", "data": [{"system": "Plasmodium berghei", "experiment": "Screen against P. berghei liver stage (PbLuc), transformed with Luciferase, at 10uM", "assay_type": "functional, HepG2", "settings": "tested at 10 uM", "units": {"INHIBITION": "%"}, "values": [{"smiles": "Cn1cc(C(=O)N(Cc2ccco2)Cc2cccs2)ccc1=O", "INHIBITION": 34}, {"smiles": "Cc1noc(-c2ccc(N3CCN(Cc4nccn4C)CC3)nc2)n1", "INHIBITION": 9}, {"smiles": "CCOC(=O)C1(O)CCN(C(=O)Nc2cccc(F)c2)CC1", "INHIBITION": -16.9}, {"smiles": "CC(Cn1ccnc1)NC(=O)N(C)Cc1ccsc1", "note": "(stereo unspecified)", "INHIBITION": 57.4}, {"smiles": "Cc1cc(Cn2c(=O)c3c(C(F)(F)F)cc(C)nc3n2C)on1", "INHIBITION": 4.81}, {"smiles": "CCc1ccccc1NC(=O)CCc1cnn(C)c1", "INHIBITION": 34.2}, {"smiles": "CCc1cnccc1C(=O)NC1CCN(C(=O)C2CCCCC2)CC1", "INHIBITION": 38.7}, {"smiles": "CC(C)COC(=O)N1CCCN(C(C)c2nnc(CC(C)C)o2)CC1", "note": "(stereo unspecified)", "INHIBITION": 4.22}, {"smiles": "Cc1nn(CCO)c(C)c1CN1CCN(C2CCCCC2)C(=O)C1", "INHIBITION": 16.9}, {"smiles": "O=C(NCc1ccnc(C2CCCOC2)n1)c1cccs1", "note": "(stereo unspecified)", "INHIBITION": 33.5}, {"smiles": "COCC(=O)N1CC[C@@H]2O[C@H](COCc3ccncc3)CC[C@@H]21", "INHIBITION": 33.5}, {"smiles": "Cc1nn(C)c(C)c1-c1nccnc1CC1CCNCC1", "INHIBITION": -17.9}, {"smiles": "CCn1ncc(-c2cc(C(F)F)n3nc(CCC(=O)O)nc3n2)c1C", "INHIBITION": 20.4}, {"smiles": "CC(Cn1cc(Cl)cn1)C(=O)Nc1ccc(CN2CCCCCC2)cc1", "note": "(stereo unspecified)", "INHIBITION": 10.9}, {"smiles": "Cc1cc(C)c2cc(CNCc3ccccc3)c3nn(C)c(=O)n3c2c1", "INHIBITION": 73.4}, {"smiles": "CNCC(=O)N1CC(c2cc(Nc3ncccn3)nc(C)n2)C1", "INHIBITION": 29.6}, {"smiles": "CCc1nnc(Nc2cccc(C3CCN(S(=O)(=O)N(C)C)CC3)n2)s1", "INHIBITION": 53.2}, {"smiles": "CSCCC(=O)N1CCN(CC(C)(C)O)CC1", "INHIBITION": -94.3}, {"smiles": "CCC(C)(NCC(=O)Nc1ccccc1)c1nc(C)cs1", "note": "(stereo unspecified)", "INHIBITION": 9.3}, {"smiles": "CC(C)c1nccn1CC(=O)Nc1ccnn1C(C)C(C)C", "note": "(stereo unspecified)", "INHIBITION": -5.51}, {"smiles": "CCCn1nc(C)c(-c2cncn2CCN(C)C2CCCC2)c1C", "INHIBITION": -0.232}, {"smiles": "O=C(C1CCCC1)N1CCCC([C@@H]2C[C@H](C(F)F)n3ncnc3N2)C1", "note": "(stereo partly specified)", "INHIBITION": 0.788}, {"smiles": "Cc1nn(C)c(N(C)C)c1CNCc1ccc(C(=O)N(C)C)cc1", "INHIBITION": -19.9}, {"smiles": "COCCCNC(=O)CN(C)C(C)c1nc(C(C)C)no1", "note": "(stereo unspecified)", "INHIBITION": 59.3}, {"smiles": "O=C(c1csnn1)N1CCc2[nH]nc(COc3cccc(Cl)c3)c2C1", "INHIBITION": 73}, {"smiles": "O=C1CC(c2ccccc2)C2(CCN(Cc3ccncc3)CC2)N1", "note": "(stereo unspecified)", "INHIBITION": 8.64}, {"smiles": "CCc1nc(CN2CCCN(CC(=O)N3CCOCC3)CC2)no1", "INHIBITION": 13.8}, {"smiles": "CC(=O)N1CCN(Cc2ccco2)CC2(CC(=O)N(C)C2)C1", "note": "(stereo unspecified)", "INHIBITION": 19.8}, {"smiles": "Cc1cc(C(=O)N2CCC3(CC2)CC(c2cccnc2)C(=O)N3C)no1", "note": "(stereo unspecified)", "INHIBITION": -36.5}, {"smiles": "Cc1noc([C@H]2C[C@@H]3CCN(c4nnc(C)s4)C[C@H]3O2)n1", "INHIBITION": 39.5}, {"smiles": "CCN(Cc1cccc2c1OCO2)CC1CCCO1", "note": "(stereo unspecified)", "INHIBITION": 50.5}, {"smiles": "COc1ccccc1CC(=O)NC(CC(=O)O)c1ccc(F)cc1", "note": "(stereo unspecified)", "INHIBITION": 32.3}, {"smiles": "Cn1ncc2c1CCCN(C(=O)C1CC1)C2", "INHIBITION": 24.69}, {"smiles": "COc1cccc(Nc2nc(C3CCNCC3)c3ccccn23)c1", "INHIBITION": 9.6}, {"smiles": "COc1cccc2cc(CNCc3ccnc(N4CCCCC4)c3)oc12", "INHIBITION": -19.4}, {"smiles": "CNC(=O)NC(=O)C(C)N1CCCc2cc(OC)ccc2C1", "note": "(stereo unspecified)", "INHIBITION": -25.1}, {"smiles": "Cn1cccc1C(=O)NC(C)(C(N)=O)c1cccc(Cl)c1", "note": "(stereo unspecified)", "INHIBITION": 11.5}, {"smiles": "CSCC(=O)Nc1ncn(Cc2cccc(Br)c2)n1", "INHIBITION": 69.3}, {"smiles": "CCc1nnc(C2Cc3ccccc3CN2Cc2cc(C)no2)o1", "note": "(stereo unspecified)", "INHIBITION": 58.1}, {"smiles": "O=C(NC1CC1)N1CC[C@H]2[C@H]1CCN2c1nncs1", "INHIBITION": -19.8}, {"smiles": "c1cnc(N2CCOCC3(CN(Cc4ccsc4)CCO3)C2)nc1", "note": "(stereo unspecified)", "INHIBITION": -47.5}, {"smiles": "Cc1cc(NC(=O)N2CCOC(C(N)=O)C2)ccc1Br", "note": "(stereo unspecified)", "INHIBITION": -62.8}, {"smiles": "Cc1ccc(-c2nc(C(=O)N(C)C3CCN(C)CC3)cs2)c(C)c1", "INHIBITION": 27.7}, {"smiles": "Cc1noc(-c2ccc(N3CCCC(C(=O)O)C3)nc2)n1", "note": "(stereo unspecified)", "INHIBITION": -19.2}, {"smiles": "c1ccc2c(c1)CN(c1ncnc3c1CCNC3)CCO2", "INHIBITION": 25.9}, {"smiles": "Cn1ccnc1CN1CCc2ncnc(N3CCCC3)c2CC1", "INHIBITION": -78.5}, {"smiles": "Cn1ncc2c1C(COCC1CC1)CN(Cc1ccco1)C2", "note": "(stereo unspecified)", "INHIBITION": 20.6}, {"smiles": "Cc1cnc(N2CCC[C@@H]3CN(CC(=O)N(C)C)C[C@@H]32)nc1", "INHIBITION": 52.3}, {"smiles": "CC(C)N1CCC2(CC1)CC(NCc1ccccn1)c1ccccc1O2", "note": "(stereo unspecified)", "INHIBITION": 7.31}, {"smiles": "Cn1cc(CC2CCN(C(=O)NCc3cccc(C#N)c3)C2)cn1", "note": "(stereo unspecified)", "INHIBITION": 8.55}, {"smiles": "Cc1cccc(CN2C[C@@H]3COC[C@]3(CNC(=O)c3ccccc3)C2)n1", "INHIBITION": 38.3}, {"smiles": "Cc1noc(-c2cccnc2N(C)Cc2cscn2)n1", "INHIBITION": 68.8}, {"smiles": "Cc1cccc(NC(=O)c2nn(C3CCS(=O)(=O)C3)c3c2CCCC3)n1", "note": "(stereo unspecified)", "INHIBITION": 30.8}, {"smiles": "CS(=O)(=O)N[C@@H]1CN(Cc2ccccc2)C[C@@H]2CCCO[C@@H]21", "INHIBITION": -57.7}, {"smiles": "CCS(=O)(=O)N1CCC(OC)c2ccccc2N(CC(=O)NC)C(=O)C1", "note": "(stereo unspecified)", "INHIBITION": 43.4}, {"smiles": "CCc1sc(-c2nnc(CNCCn3cc(C)cn3)o2)cc1C", "INHIBITION": 30.8}, {"smiles": "COCC1COCCC12CCN(C(=O)Cc1ccc(F)cc1)CC2", "note": "(stereo unspecified)", "INHIBITION": 0.542}, {"smiles": "O=C(c1ccoc1)N1CC[C@@H]2O[C@@H](COCCN3CCCC3)CC[C@@H]21", "INHIBITION": 31.1}, {"smiles": "CC(C)N1CCc2c(C(=O)N3CCOCC3)nn(C)c2C1", "INHIBITION": 42.1}, {"smiles": "CC(C)c1noc(CS(=O)(=O)CC(=O)NCc2ccccc2)n1", "INHIBITION": 10.6}, {"smiles": "CCCS(=O)(=O)N1CCN(c2cc(-n3nc(C)cc3C)nc(C)n2)CC1", "INHIBITION": 0.139}, {"smiles": "CN(c1cccnn1)C1CCN(C(=O)Cc2c[nH]c3ccccc23)CC1", "INHIBITION": 36.1}, {"smiles": "CN1CCN(c2ccccc2NC(=O)NCCc2ccccc2)CC1", "INHIBITION": 64.3}, {"smiles": "CCCC(C)N(C)Cc1nnc(-c2ccco2)o1", "note": "(stereo unspecified)", "INHIBITION": 26.9}, {"smiles": "O=C(Cn1nnn(-c2cccs2)c1=O)N(CC1CCOC1)C1CC1", "note": "(stereo unspecified)", "INHIBITION": 51.7}, {"smiles": "CC(C)c1cc(C(=O)N2CCC3(CCc4ccccc4C(=O)N3)C2)on1", "note": "(stereo unspecified)", "INHIBITION": 22.45}, {"smiles": "COc1ccc(-c2cnc3n2CCNC32CCN(S(C)(=O)=O)CC2)cc1", "INHIBITION": 57.1}, {"smiles": "NC1(c2nc(-c3cccs3)cc(=O)[nH]2)CCCC1", "INHIBITION": -35.8}, {"smiles": "O=C(c1cccc(F)c1)N1CCCC1c1ncc2c(n1)CCNC2", "note": "(stereo unspecified)", "INHIBITION": 36.7}, {"smiles": "Cc1nnc(N2C[C@@H](OCC3CCCC3)[C@H]3OCCC[C@H]32)s1", "INHIBITION": -36}, {"smiles": "CC(C)[C@@H]1CN(C(=O)NCc2ccco2)C[C@H]1NS(=O)(=O)N(C)C", "INHIBITION": 62.8}]}]}
